Reference: PubChem BioAssay (NCATS)
Results filed as inconclusive are left out. Activity calls are given as the source filed them. Unless noted, the call rests on the fitted dose curve; in most records, active means well fitted curve in either direction with a large enough effect (not every such curve was filed as active); inconclusive means small, poorly fitted or top-dose-only effect, or another doubt; inactive means flat fitted curve, though single readings scatter.

What was measured:
[1] = target: Lysosomal acid glucosylceramidase (Homo sapiens) (UniProt P04062); assay: Glucocerebrosidase-p2 (AID 348; in the data active means potency below about 10 µM; further: potency means the concentration at half of the fitted maximal effect); details: purified GBA, blue fluorogenic substrate, 40 min
Summary of the method: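 Compounds titrated from 0.6 nM upwards against 0.2 nM enzyme in pH 5.9 citric acid/KH2PO4, taurocholate, tween-20; blue fluorogenic substrate 80 uM, 40 min room temperature, stopped and read Ex 365/Em 440 for AC50.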

[2] = AP1 Signaling Pathway (AID 357); details: ME-180 AP-1-bla reporter, EGF-induced, beta-lactamase ratio, 5 h; at 7.69 µM (top of the series) unless noted;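 further: ME-180 reporter cells stimulated with EGF at its EC50 level; on the % scale 0 is the no-effect control and ±100 the full control effect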
Summary of the method: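 Read-out was the 460nm/530nm emission ratio (excitation 405nm) after CCF4 loading for 2.5 hours at room temperature. Cells carried an AP-1-driven beta-lactamase reporter, were stimulated with EC50 EGF plus compound for 5 hours, and AC50 values came from titrations.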

[3] = target: Cytochrome P450 1A2 (Homo sapiens) (UniProt P05177); assay: p450-cyp1a2 (AID 410; calls by dose curve; further: potency means the concentration at half of the fitted maximal effect;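 on activity change, negative = inhibition: -100% = full effect of reference inhibitor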); details: recombinant CYP1A2, luciferin-ME demethylation, luminescence; series mostly up to 11.4 µM
Summary of the method: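 Human CYP1A2 (20nM) demethylated Luciferin-ME at its Km (100uM) in 100mM KPO4. After 10 min compound preincubation, NADPH regeneration ran the reaction 60 min at room temperature. Luciferin was read by luminescence, normalized to 57 uM furafylline.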

[4] = NFAT Signaling Pathway (AID 444); details: Jurkat NFAT-bla M1, carbachol, beta-lactamase ratio, 5 h; at 7.69 µM (top of the series) unless noted;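 further: carbachol stimulus at about its EC50 of 1 µM final; on the % scale 0 is the no-effect control and ±100 the full control effect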
Summary of the method: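 Read-out: CCF4 FRET ratio (460 nm/530 nm) after 1 h RT dye loading, used for %activity and AC50 from titration series. Cells: Jurkat NFAT-β-lactamase/M1 line, treated with compound plus 1 uM carbachol for 5 h, 37 °C.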

[5] = Stat Signaling Pathway (AID 446); details: ME-180 SIE beta-lactamase reporter, IL-6 stimulated, 5 h; at 7.69 µM (top of the series) unless noted;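 further: ME-180 cervical cancer cells given 40 pM IL-6 alongside compound; SIE-controlled beta-lactamase reporter measured as 460/530 nm FRET emission ratio; on the % scale 0 is the no-effect control and ±100 the full control effect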
Summary of the method: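 ME-180 cells carrying a SIE-driven beta-lactamase reporter are stimulated with 40 pM IL-6 for 5 h at 37C in the presence of compound. The 460/530 nm FRET substrate ratio is read after 2.5 h at RT. Data are normalised to 300 pM IL-6 and to 125 nM JAK inhibitor controls.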

[6] = target: Glucocorticoid receptor (Homo sapiens) (UniProt P04150); assay: GR-GFP Redistribution (AID 450;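 active means compounds whose dose series gives a full or clear partial fitted curve of increased nuclear translocation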; further: potency means the concentration at half of the fitted maximal effect); details: U2OS GR-GFP nuclear translocation, laser cytometry, 2 h
[7] = target: Glucocorticoid receptor (Homo sapiens) (UniProt P04150); assay: GR-EFC Redistribution (AID 451; calls by dose curve; further: potency means the concentration at half of the fitted maximal effect); details: CHO-K1 GR-EFC translocation, beta-gal luminescence, 2 h
Summary of the method: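 Translocation of GR-ED fusion to nuclear EA restores b-gal, read by luminescence after 1 h room-temperature detection. Engineered CHO-K1 biosensor cells, 1,000/well, exposed 2 h at 37 C to titrations up to 46 uM final.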

[8] = target: Mitogen-activated protein kinase 10 (Mus musculus) (UniProt Q61831); assay: JNK3 AlphaScreen Assay (AID 530); details: JNK3 lysate, c-Jun phosphorylation; series mostly up to 57.1 µM;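 further: kinase came from lysate of stimulated human HepG2 cells; signal reports phosphorylation of biotinylated GST-cJun 1-79 at Ser73 with 10 µM ATP; on the % scale 0 is the no-effect control and ±100 the full control effect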
Summary of the method: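 Room-temperature AlphaScreen kinase assay; pre-activated HepG2 lysate as JNK3 source, biotin-GST-cJun(1-79) substrate, 10 uM ATP, compound 15 min preincubation.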

[9] = target: 3',5'-cyclic-AMP phosphodiesterase 4B (Homo sapiens) (UniProt Q07343); assay: qHTS Assay for Inhibitors of PDE-IV (AID 607; active means well fitted activation curve with a large enough effect in the main read-out, with a control signal flat, not every such curve was filed as active; further: % of control where 0% means no effect); details: HEK293 ACTOne CNG channel cells, membrane potential fluorescence; series mostly up to 22.9 µM
Summary of the method: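 HEK293 ACTOne cells with CNG channel (1000/well), endogenous PDE4; membrane potential dye, compounds up to 22.9 uM final. Fluorescence Ex 535/Em 590; RO 20-1724 (100 uM final) as reference.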

[10] = target: Cytochrome P450 2C19 (Homo sapiens) (UniProt P33261); assay: qHTS Assay for Inhibitors and Substrates of Cytochrome P450 2C19 (AID 899; active means well fitted curve in the direction sought with a large enough effect; an effect the other way counts as inactive or inconclusive; further: nearly all actives have a fitted effect of over 60% in size; further: potency means the concentration at half of the fitted maximal effect); details: recombinant CYP2C19, luciferin-H EGE luminescence; series mostly up to 11.4 µM
Summary of the method: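 Reactions contain 5nM enzyme, 10uM Luciferin-H EGE (KM) and 50mM KPO4; compound preincubates 10 min at 37C, NADPH regeneration starts turnover for 60 min. Luminescence after detection reagent gives activity.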

[11] = target: Cytochrome P450 3A4 (Homo sapiens) (UniProt P08684); assay: qHTS Assay for Activators of Cytochrome P450 3A4 (AID 885; active means well fitted curve in the direction sought with a large enough effect; an effect the other way counts as inactive or inconclusive; further: nearly all actives have a fitted effect of over 65% in size); details: recombinant CYP3A4, Luciferin-PPXE luminescence, 60 min; series mostly up to 57.1 µM
Summary of the method: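 Human CYP3A4 (20 nM) with Luciferin-PPXE at 25 uM (its KM) in 200 mM KPO4; 10 min compound preincubation, then NADPH regeneration and 60 min reaction at RT. Luciferin read by luminescence; normalized to 57 uM ketoconazole full inhibition.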

[12] = target: Cytochrome P450 2D6 (Homo sapiens) (UniProt P10635); assay: qHTS Assay for Inhibitors and Substrates of Cytochrome P450 2D6 (AID 891; active means well fitted curve in the direction sought with a large enough effect; an effect the other way counts as inactive or inconclusive; further: nearly all actives have a fitted effect of over 60% in size; further: potency means the concentration at half of the fitted maximal effect); details: recombinant CYP2D6, luciferin-ME EGE luminescence; series mostly up to 11.4 µM
Summary of the method: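 Human CYP2D6 (5 nM) with 30 uM Luciferin-ME EGE (at Km) in 100 mM KPO4, compound preincubated 10 min, then NADPH regeneration system for 60 min at room temperature. Luciferin read by luminescence; normalized to 1.43 uM quinidine.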

[13] = target: Cytochrome P450 3A4 (Homo sapiens) (UniProt P08684); assay: qHTS Assay for Inhibitors and Substrates of Cytochrome P450 3A4 (AID 884; active means well fitted curve in the direction sought with a large enough effect; an effect the other way counts as inactive or inconclusive; further: potency means the concentration at half of the fitted maximal effect; nearly all actives have a fitted effect of over 50% in size); details: recombinant CYP3A4, Luciferin-PPXE luminescence; series mostly up to 57.1 µM
Summary of the method: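 20 nM human CYP3A4 with 25 uM Luciferin-PPXE (at KM) in 200 mM KPO4, preincubated 10 min with compound; NADPH regeneration started a 60 min RT reaction. Luciferin detected by luminescence, normalized to 57 uM ketoconazole as full inhibition.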

[14] = target: Cytochrome P450 2C9 (Homo sapiens) (UniProt P11712); assay: qHTS Assay for Inhibitors and Substrates of Cytochrome P450 2C9 (AID 883; active means well fitted curve in the direction sought with a large enough effect; an effect the other way counts as inactive or inconclusive; further: potency means the concentration at half of the fitted maximal effect; nearly all actives have a fitted effect of over 60% in size); details: recombinant CYP2C9, luciferin-H luminescence, 60 min; series mostly up to 57.1 µM
Summary of the method: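 Turnover of Luciferin-H (100uM, KM) by 10nM human CYP2C9 was measured over 60 min at 37C with NADPH regeneration; inhibitors and some substrates reduce luminescence. Data normalized to sulphaphenazole 57uM.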

[15] = target: Luciferin 4-monooxygenase (Photinus pyralis) (UniProt P08659); assay: Biochemical firefly luciferase enzyme assay for NPC (AID 624030; active means well fitted curve in the direction sought with a large enough effect; an effect the other way counts as inactive or inconclusive;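 further: purified P. pyralis luciferase at 10 nM with luciferin and ATP substrate; 0% = DMSO and -100% = full luciferase inhibition by PTC124 control; nearly all actives have a fitted effect of over 70% in size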); details: purified P. pyralis luciferase, luminescence, 5 min; series mostly up to 58.6 µM
Summary of the method: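 Direct inhibition of firefly luciferase enzyme (10 nM final, 50 mM Tris Acetate) assessed by luminescence within 5 minutes. Percent activity scaled between DMSO and PTC124 positive control, with concentration-effect curves classified by fit quality and response.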

Chain of Glucocorticoid receptor (Homo sapiens) (P04150 whole entry, looked up, the tested form may be a part): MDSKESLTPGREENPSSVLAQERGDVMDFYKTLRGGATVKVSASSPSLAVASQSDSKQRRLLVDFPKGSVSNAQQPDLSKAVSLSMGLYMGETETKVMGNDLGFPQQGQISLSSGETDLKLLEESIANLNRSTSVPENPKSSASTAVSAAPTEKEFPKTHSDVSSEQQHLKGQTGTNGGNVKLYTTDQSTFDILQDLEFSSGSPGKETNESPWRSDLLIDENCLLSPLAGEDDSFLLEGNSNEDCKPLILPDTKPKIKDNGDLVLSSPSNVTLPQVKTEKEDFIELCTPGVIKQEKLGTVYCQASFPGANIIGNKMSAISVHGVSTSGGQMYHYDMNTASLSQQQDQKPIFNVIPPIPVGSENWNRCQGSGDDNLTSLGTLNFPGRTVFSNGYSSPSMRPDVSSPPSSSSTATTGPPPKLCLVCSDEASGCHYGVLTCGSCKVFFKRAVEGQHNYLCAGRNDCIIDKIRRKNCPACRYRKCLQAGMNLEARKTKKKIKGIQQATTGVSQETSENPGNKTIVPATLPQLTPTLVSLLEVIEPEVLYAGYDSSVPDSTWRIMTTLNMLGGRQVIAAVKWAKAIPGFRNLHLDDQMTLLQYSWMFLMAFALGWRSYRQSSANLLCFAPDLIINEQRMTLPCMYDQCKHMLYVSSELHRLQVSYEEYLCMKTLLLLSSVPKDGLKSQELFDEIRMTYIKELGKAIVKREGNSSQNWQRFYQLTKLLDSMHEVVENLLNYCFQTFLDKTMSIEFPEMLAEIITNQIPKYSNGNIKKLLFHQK
Chain of Cytochrome P450 2D6 (Homo sapiens) (P10635 whole entry, looked up): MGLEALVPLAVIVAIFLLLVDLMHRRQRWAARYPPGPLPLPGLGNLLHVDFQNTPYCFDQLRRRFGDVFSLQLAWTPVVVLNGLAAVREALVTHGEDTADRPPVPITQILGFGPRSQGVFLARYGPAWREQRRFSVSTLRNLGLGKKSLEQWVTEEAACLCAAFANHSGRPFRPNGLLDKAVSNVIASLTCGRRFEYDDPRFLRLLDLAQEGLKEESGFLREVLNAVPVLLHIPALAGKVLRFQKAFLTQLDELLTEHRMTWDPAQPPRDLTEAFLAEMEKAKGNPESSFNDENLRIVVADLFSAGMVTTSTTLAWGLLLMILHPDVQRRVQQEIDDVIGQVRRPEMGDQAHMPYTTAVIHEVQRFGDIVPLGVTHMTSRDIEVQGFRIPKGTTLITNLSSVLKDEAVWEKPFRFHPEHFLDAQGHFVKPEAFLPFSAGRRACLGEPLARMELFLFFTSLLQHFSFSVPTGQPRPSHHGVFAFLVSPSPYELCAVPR
Chain of Cytochrome P450 3A4 (Homo sapiens) (P08684 whole entry, looked up): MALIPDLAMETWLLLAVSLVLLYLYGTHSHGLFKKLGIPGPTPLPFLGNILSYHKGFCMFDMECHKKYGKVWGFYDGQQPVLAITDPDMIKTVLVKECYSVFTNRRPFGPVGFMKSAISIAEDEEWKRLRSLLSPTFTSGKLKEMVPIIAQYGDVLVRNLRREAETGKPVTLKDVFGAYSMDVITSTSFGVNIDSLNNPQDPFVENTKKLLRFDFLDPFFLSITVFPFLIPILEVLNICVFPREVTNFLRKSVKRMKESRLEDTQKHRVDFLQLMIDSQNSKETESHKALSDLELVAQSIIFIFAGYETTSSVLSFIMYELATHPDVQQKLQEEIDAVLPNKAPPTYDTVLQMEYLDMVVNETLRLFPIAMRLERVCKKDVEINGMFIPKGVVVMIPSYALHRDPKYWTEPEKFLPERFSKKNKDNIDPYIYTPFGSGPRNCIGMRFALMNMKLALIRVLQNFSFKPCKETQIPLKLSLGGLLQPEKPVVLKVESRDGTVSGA
Chain of Cytochrome P450 1A2 (Homo sapiens) (P05177 whole entry, looked up): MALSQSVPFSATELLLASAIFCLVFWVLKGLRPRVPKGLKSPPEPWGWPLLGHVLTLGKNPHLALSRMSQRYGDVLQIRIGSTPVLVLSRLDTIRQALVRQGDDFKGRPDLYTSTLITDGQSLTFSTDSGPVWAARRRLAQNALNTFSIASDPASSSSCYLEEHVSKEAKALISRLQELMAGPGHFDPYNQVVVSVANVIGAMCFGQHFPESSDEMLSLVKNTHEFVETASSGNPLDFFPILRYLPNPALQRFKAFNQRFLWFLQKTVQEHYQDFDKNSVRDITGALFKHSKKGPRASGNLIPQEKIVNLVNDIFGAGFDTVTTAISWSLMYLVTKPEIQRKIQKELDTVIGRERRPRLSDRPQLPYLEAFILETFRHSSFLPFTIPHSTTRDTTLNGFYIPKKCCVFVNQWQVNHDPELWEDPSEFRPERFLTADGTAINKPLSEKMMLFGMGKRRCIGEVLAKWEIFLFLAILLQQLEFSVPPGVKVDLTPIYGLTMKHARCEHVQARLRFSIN
Chain of Cytochrome P450 2C19 (Homo sapiens) (P33261 whole entry, looked up): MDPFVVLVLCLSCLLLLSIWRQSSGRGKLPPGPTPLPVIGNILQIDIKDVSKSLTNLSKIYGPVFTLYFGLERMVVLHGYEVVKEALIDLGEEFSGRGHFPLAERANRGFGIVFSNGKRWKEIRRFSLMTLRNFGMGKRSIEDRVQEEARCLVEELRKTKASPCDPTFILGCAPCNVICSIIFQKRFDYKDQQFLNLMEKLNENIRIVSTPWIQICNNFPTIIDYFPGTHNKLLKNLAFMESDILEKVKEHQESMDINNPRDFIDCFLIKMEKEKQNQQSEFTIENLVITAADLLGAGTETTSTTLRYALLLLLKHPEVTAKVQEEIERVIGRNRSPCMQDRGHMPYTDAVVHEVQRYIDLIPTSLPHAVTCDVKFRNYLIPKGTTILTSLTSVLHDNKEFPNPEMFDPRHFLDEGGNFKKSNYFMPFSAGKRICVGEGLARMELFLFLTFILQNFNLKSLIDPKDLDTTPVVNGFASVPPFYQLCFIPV
Chain of 3',5'-cyclic-AMP phosphodiesterase 4B (Homo sapiens) (Q07343 whole entry, looked up): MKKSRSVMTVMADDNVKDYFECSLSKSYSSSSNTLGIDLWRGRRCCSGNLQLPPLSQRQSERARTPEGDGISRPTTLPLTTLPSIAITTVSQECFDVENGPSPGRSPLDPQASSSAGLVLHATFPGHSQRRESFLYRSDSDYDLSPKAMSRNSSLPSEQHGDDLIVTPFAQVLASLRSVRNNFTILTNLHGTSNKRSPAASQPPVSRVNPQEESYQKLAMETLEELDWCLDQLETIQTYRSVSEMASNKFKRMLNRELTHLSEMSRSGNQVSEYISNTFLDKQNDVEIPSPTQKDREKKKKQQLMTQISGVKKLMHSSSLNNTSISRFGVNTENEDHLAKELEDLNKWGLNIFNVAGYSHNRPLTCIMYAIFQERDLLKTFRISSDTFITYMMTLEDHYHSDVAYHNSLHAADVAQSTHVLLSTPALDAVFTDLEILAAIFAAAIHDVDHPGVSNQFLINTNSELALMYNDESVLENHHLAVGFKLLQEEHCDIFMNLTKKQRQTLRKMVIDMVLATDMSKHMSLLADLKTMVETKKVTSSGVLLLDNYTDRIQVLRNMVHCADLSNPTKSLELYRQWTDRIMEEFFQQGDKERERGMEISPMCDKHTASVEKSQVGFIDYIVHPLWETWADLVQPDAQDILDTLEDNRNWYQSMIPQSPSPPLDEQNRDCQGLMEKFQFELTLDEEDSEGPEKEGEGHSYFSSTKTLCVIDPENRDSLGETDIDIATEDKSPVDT
Chain of Lysosomal acid glucosylceramidase (Homo sapiens) (P04062 whole entry, looked up): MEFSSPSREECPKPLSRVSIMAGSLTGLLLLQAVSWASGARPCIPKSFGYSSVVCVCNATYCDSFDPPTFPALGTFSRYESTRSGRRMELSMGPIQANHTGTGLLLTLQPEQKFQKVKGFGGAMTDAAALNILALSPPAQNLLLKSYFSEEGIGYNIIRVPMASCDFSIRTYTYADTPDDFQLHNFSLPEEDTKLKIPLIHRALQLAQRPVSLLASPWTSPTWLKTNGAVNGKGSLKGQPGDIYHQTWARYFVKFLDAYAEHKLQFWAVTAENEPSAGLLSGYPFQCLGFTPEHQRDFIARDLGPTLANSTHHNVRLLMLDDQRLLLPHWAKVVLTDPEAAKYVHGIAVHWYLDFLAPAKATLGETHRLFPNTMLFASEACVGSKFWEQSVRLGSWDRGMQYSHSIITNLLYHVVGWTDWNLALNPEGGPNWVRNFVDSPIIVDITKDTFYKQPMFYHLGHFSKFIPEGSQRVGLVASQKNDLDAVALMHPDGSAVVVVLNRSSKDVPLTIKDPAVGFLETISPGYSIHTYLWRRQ
Chain of Cytochrome P450 2C9 (Homo sapiens) (P11712 whole entry, looked up): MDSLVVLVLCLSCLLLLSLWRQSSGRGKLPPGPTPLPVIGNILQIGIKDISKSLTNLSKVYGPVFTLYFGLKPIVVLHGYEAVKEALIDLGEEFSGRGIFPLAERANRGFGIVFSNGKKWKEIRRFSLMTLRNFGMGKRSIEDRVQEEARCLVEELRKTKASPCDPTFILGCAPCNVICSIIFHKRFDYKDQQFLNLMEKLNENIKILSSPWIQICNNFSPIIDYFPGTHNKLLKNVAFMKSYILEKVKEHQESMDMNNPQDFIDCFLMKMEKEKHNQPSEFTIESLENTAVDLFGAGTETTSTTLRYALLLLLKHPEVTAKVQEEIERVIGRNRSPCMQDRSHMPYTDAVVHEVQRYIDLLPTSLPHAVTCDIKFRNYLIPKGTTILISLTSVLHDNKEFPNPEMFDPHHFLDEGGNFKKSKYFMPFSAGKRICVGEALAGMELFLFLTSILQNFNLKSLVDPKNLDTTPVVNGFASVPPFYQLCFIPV

O=C(O)CS(=O)(=O)C(c1ccccc1)c1ccccc1
inactive: Potency [1] > 11.4 µM | activity change, negative = inhibition [2] -6.22% | activity change, negative = inhibition [3] -15.7% [at 2.29 µM] | activity change, negative = inhibition [4] -2.65% | activity, negative = inhibition [5] 3.8% | Potency [6] > 46 µM | Potency [7] > 9.22 µM | activity change, negative = inhibition [8] 1.62% [at 11.4 µM] | outcome [9] | Potency [10]

Oc1ccc(CCNCc2cc3c(cc2Br)OCO3)cc1
active: Potency [3] 1 µM | Potency [12] 0.316 µM | Potency [10] 5.01 µM
inactive: Potency [1] > 11.4 µM | activity change, negative = inhibition [2] -4.32% | activity change, negative = inhibition [4] -17% | activity, negative = inhibition [5] 9.31% | Potency [6] > 46 µM | Potency [7] > 9.22 µM | activity change, negative = inhibition [8] 0.159% [at 11.4 µM] | outcome [9] | activity change, positive = activation [11] -36.4% [at 11.4 µM]

Nc1ccc(S(=O)(=O)c2ccc(NCN3C(=O)NC(=O)C(=O)C3=O)cc2)cc1
active: Potency [13] 2 µM
inactive: Potency [1] > 11.4 µM | activity change, negative = inhibition [2] -11.3% | Potency [3] | activity change, negative = inhibition [4] 14.2% | activity, negative = inhibition [5] -4.49% | Potency [6] > 46 µM | Potency [7] > 9.22 µM | activity change, negative = inhibition [8] 1.4% [at 11.4 µM] | outcome [9] | activity change, positive = activation [11] -78% [at 11.4 µM] | Potency [10]

CC(C)c1nccn1Cc1ccc(Cl)cc1Cl
inactive: Potency [1] > 11.4 µM | activity change, negative = inhibition [2] -14.8% | Potency [3] | activity change, negative = inhibition [4] -21% | activity, negative = inhibition [5] 1.75% | Potency [6] > 46 µM | Potency [7] > 9.22 µM | activity change, negative = inhibition [8] -0.456% [at 11.4 µM] | outcome [9]

O=C(C[C@H](c1ccccc1)c1c(O)c2ccccc2oc1=O)c1ccccc1
inactive: Potency [1] > 11.4 µM | activity change, negative = inhibition [2] 2.29% | activity change, negative = inhibition [3] -12.6% [at 2.29 µM] | activity change, negative = inhibition [4] 11.4% | activity, negative = inhibition [5] -9.56% | Potency [6] > 46 µM | Potency [7] > 9.22 µM | activity change, negative = inhibition [8] -4.41% [at 11.4 µM] | outcome [9] | activity change, positive = activation [11] -30.1% [at 11.4 µM]
active: Potency [14] 0.631 µM

N=C(N)n1cc(/C=N\N=C(N)N)cn1
inactive: Potency [1] > 11.4 µM | activity change, negative = inhibition [2] 8.06% | activity change, negative = inhibition [3] 7.8% [at 2.29 µM] | activity change, negative = inhibition [4] 8.05% | activity, negative = inhibition [5] 9.59% | Potency [6] > 46 µM | Potency [7] > 9.22 µM | activity change, negative = inhibition [8] 6.38% [at 11.4 µM] | outcome [9] | Potency [12]

CN[C@H](Cc1ccccc1)c1cccc(OC)c1O
inactive: Potency [1] > 11.4 µM | activity change, negative = inhibition [2] 4.57% | Potency [3] | activity change, negative = inhibition [4] 10.1% | activity, negative = inhibition [5] -6.4% | Potency [6] > 46 µM | Potency [7] > 9.22 µM | activity change, negative = inhibition [8] 1.41% [at 11.4 µM] | outcome [9]
active: Potency [12] 0.0398 µM | Potency [10] 2 µM

COc1cc2c(cc1OC)[C@]13CC[N@+]4(C)CC5=CCO[C@H]6CC(=O)N2[C@@H]1[C@@H]6[C@@H]5C[C@]34O
inactive: Potency [1] > 11.4 µM | activity change, negative = inhibition [2] -12.3% | activity change, negative = inhibition [3] -11.4% [at 2.29 µM] | activity change, negative = inhibition [4] 4.86% | activity, negative = inhibition [5] -5.46% | Potency [6] > 46 µM | Potency [7] > 9.22 µM | activity change, negative = inhibition [8] 1.38% [at 11.4 µM] | activity change, positive = activation [11] -28.5% [at 11.4 µM]

c1ccc2c(c1)Sc1ccccc1N2C[C@H]1CN2CCC1CC2
active: activity change, negative = inhibition [4] -73.4% | Potency [12] 0.398 µM
inactive: Potency [1] > 11.4 µM | activity change, negative = inhibition [2] 24.9% | Potency [3] | activity, negative = inhibition [5] 9.78% | Potency [6] > 46 µM | Potency [7] > 9.22 µM | activity change, negative = inhibition [8] 3.89% [at 11.4 µM] | outcome [9] | outcome [15]

C[C@@H]1[C@@H](C)N1C[C@H](O)Cn1ccnc1[N+](=O)[O-] (some centres not stated)
inactive: Potency [1] > 11.4 µM | activity change, negative = inhibition [2] 1.57% | Potency [3] | activity change, negative = inhibition [4] 5.22% | activity, negative = inhibition [5] -1.27% | Potency [6] > 46 µM | Potency [7] > 9.22 µM | activity change, negative = inhibition [8] -1.55% [at 11.4 µM] | outcome [9]

NC[C@@H](Cc1ccccc1)P(=O)(O)O
inactive: Potency [1] > 11.4 µM | activity change, negative = inhibition [2] 11.5% | Potency [3] | activity change, negative = inhibition [4] 4.85% | activity, negative = inhibition [5] 2.4% | Potency [6] > 46 µM | Potency [7] > 9.22 µM | outcome [9]
